According to PubChem BioAssay AID2315 (National Center for Advancing Translational Sciences (NCATS), 2010):
The whole screen tested about 290,000 compounds, of which about 27,000 (9.3%) were called active. Cut-off read from the data, not from the text of the source: active = inhibition mostly above about 28% (no sharp cut-off); inactive = mostly below about 43%. The sample as a whole holds a higher share of actives than the screen did.

Assay: A qHTS for Small Molecule Inhibitors of Shiga Toxin; note: 0% is about no effect
Details: Vero cells, Shiga toxin protein synthesis inhibition reporter; at 38.7 µM, active compounds read high

Compound	inhibition
CC(=O)NC(=S)Nc1ccc(NC(=S)NC(=O)c2ccc([N+](=O)[O-])cc2)cc1	-11.1% (inactive)
COc1ccc(C(=O)CC(=O)C(=O)Nc2cc([N+](=O)[O-])ccc2OC)cc1	-3.5% (inactive)
COc1cccc(CNC(=O)CN(C)S(=O)(=O)c2ccc3c(c2)c(=O)n(C)c(=O)n3C)c1	18.4% (inactive)
Cc1ccc(-n2nc(C)c(/C=N/NC(=O)c3cccs3)c2Cl)cc1	41% (active)
O=S1(=O)N=C(N(CCO)/N=C/c2ccccc2F)c2ccccc21	-5.12% (inactive)
CCCn1c(C(C)Nc2nc(-c3ccc(C)cc3)cs2)nc2cc(Cl)c(N3CCCCC3)cc21 (stereo unspecified)	-1.11% (inactive)
CCCCC(=O)Nc1ccccc1N1CCN(c2ccc(F)cc2)CC1	-8.03% (inactive)
COc1ccc(C(=O)OCC(=O)Nc2cccc(C(C)=O)c2)cc1OC	8.39% (inactive)
COc1cccc(NC(=O)c2cc(S(=O)(=O)N3CCc4ccccc43)cn2C)c1	7.48% (inactive)
CC(=O)Nc1ccc(-c2nc3ccccc3o2)cc1	54.7% (active)
COC(=O)C(C)n1cnc2c(nnn2-c2cccc(Cl)c2)c1=O (stereo unspecified)	26% (inactive)
Cc1ccc(C)c(NC(=S)NNC(=O)c2csc(C)c2)c1	22.3% (active)
Nc1nnnn1/N=C/c1cccc(Br)c1	18.9% (inactive)
Cc1ccc(NS(=O)(=O)c2ccc(-c3ccc(=O)[nH]n3)o2)c(C)c1	-12.5% (inactive)
COc1cc2ccccc2cc1C(=O)Nc1ccc(NC(=O)c2cccs2)cc1	15.8% (inactive)
COc1ccc(OC)c(C(=O)c2coc3ccc(OC)cc23)c1	-7.11% (inactive)
O=S(=O)(c1ccc(Cl)cc1)c1nc(-c2ccccc2F)oc1NCCN1CCOCC1	-6.01% (inactive)
O=C(/C=C/c1ccc2c(c1)OCO2)NCc1ccc(F)cc1	26.5% (inactive)
COc1ccc(C(=O)Nc2cc(C)c(NC(=O)c3ccccc3OC)cn2)cc1	37% (inactive)
COc1cc(/C=N\Nc2ccc([N+](=O)[O-])cn2)ccc1OCC(=O)O	31.3% (inactive)
Cc1ccc2[nH]c3c(=O)n(CC(=O)NCCc4ccc(Cl)cc4)ncc3c2c1	21.6% (inactive)
COc1ccc(F)cc1S(=O)(=O)Nc1ccc2c(c1)OCO2	-6.49% (inactive)
CCc1ccc(OCC(=O)OC(C)C(=O)NC2CC2)cc1 (stereo unspecified)	-3.01% (inactive)
Cc1ccc(NC(=O)NCC(c2cccnc2)N2CCOCC2)cc1 (stereo unspecified)	-5.81% (inactive)

Compound	inhibition
C=CCN1C(=O)C(Cc2cccc(Cl)c2)S/C1=N/N=C/c1ccco1 (stereo unspecified)	-3.82% (inactive)
CSc1cccc(NC(=O)C2CCCN2S(=O)(=O)c2ccc3c(c2)CCC(=O)N3)c1 (stereo unspecified)	25.9% (active)
O=C(O)c1ccc(COCC(F)(F)F)cc1	8.49% (inactive)
COc1ccc(/C=C/c2noc(-c3ccccc3OC(C)=O)n2)cc1	50.5% (active)
N#Cc1c(NC(=O)C2CCCO2)sc2c1CCCCC2 (stereo unspecified)	82.7% (active)
COc1ccc(NC(=O)CCC(=O)Nc2nnc(C3CCCCC3)s2)cc1	-3.77% (inactive)
O=c1oc2ccccc2c(NC2CCCCC2)c1NS(=O)(=O)c1ccc(Cl)cc1	-3.24% (inactive)
O=C(Nc1ccccc1N1CCN(C(=O)c2ccccc2)CC1)c1ccco1	9.04% (inactive)
OC(COc1ccc2ccccc2c1)Cn1cncn1 (stereo unspecified)	11% (inactive)
O=C1CCC(C(=O)N2CCCCO2)CN1Cc1cccc(C(F)(F)F)c1 (stereo unspecified)	29.5% (inactive)
Cc1nnc2sc(-c3ccco3)nn12	-4.02% (inactive)
COc1cccc(NC(=O)c2nn(C34CC5CC(CC(C5)C3)C4)cc2[N+](=O)[O-])c1	28.3% (inactive)
COc1ccc(C2/C(=C(/O)c3ccc4c(c3)CC(C)O4)C(=O)C(=O)N2Cc2ccncc2)cc1 (stereo unspecified)	21.4% (inactive)
COc1ccc2c(c1)C(=C(C#N)C#N)C(=O)N2CCc1ccccc1	6.44% (inactive)
CCOC(=O)CSc1nc(N2CCOCC2)c2c(c1C#N)CC(C(C)C)OC2 (stereo unspecified)	-7.43% (inactive)
Cn1c(=NC(=O)c2ccco2)sc2cccc(F)c21	102% (active)
COc1ccc(CCOC(=O)CNC(=O)c2ccc(Cl)cc2Cl)cc1	7.31% (inactive)
CCCC(C(=O)NC1CCCC1)N(C(=O)Cn1nnc(-c2ccc(C)o2)n1)c1cccc(O)c1 (stereo unspecified)	-4.05% (inactive)
CCc1ccc(-c2nnn(Cc3nc4ccccc4s3)n2)cc1	81% (active)
Cc1nonc1C1CCCN1C(=O)c1cc(COc2cccc(C(F)(F)F)c2)on1 (stereo unspecified)	23.7% (inactive)
Cc1ccc(NC(=O)C2CC2c2ccccc2)cc1 (stereo unspecified)	32% (active)
O=C1c2ccccc2C(=O)c2c1cccc2N1CCN(CCO)CC1	75.3% (active)
O=C(/C=C/c1ccccc1[N+](=O)[O-])NCC1CCCO1 (stereo unspecified)	28% (inactive)
Nc1cc(N2CCCCCC2)c2nonc2c1[N+](=O)[O-]	-13.9% (inactive)

Compound	inhibition
Cc1oc2c(C)c3oc(=O)c(CC(=O)N[C@@H](CC(C)C)C(=O)N[C@@H](Cc4ccccc4)C(=O)O)c(C)c3cc2c1C	-6.95% (inactive)
CC[C@@H](C)[C@H](NC(=O)CCc1c(C)c2cc3c4c(oc3c(C)c2oc1=O)CCCC4)C(=O)O	22.3% (inactive)
COc1ccc(OCCCn2cccc2/C=C2/C(=N)N3OC(C)=CC3=NC2=O)cc1	47.7% (active)
O=C(COC(=O)c1ccc(F)cc1)NCCCc1ccccc1	-1.67% (inactive)
O=C(NC1Cc2ccccc2C1)c1cc(COc2cccc(C(F)(F)F)c2)on1	-0.154% (inactive)
Cc1cccc(N2C(=O)N3[C@H](c4ccc(F)cc4)[C@@H]4C(=O)N(C5CCCCC5)C(=O)[C@@H]4[C@]3(Cc3ccccc3)C2=O)c1	-2.98% (inactive)
CCc1ccc(NC(=O)Cn2nnc(C(=O)NCc3ccc(OC)cc3)c2N)cc1	6.32% (inactive)
Cc1cc2cc3c(N)[nH]nc3nc2cc1C	40.9% (active)
CCOc1ncccc1C(=O)OCc1cn2cc(Cl)ccc2n1	18.7% (inactive)
COc1ccccc1CC(=O)Nc1ccc(F)cc1F	1.11% (inactive)
CCOCCCNC(=O)c1ccc(CS(=O)(=O)c2cccc(C(F)(F)F)c2)o1	21.3% (inactive)
COc1ccc(C(C(=O)NCC2CCCO2)N(C(=O)Cn2nnc3ccccc32)c2ccc(NC(C)=O)cc2)cc1OC (stereo unspecified)	-9.93% (inactive)
Cc1cccc(-n2nc3c(c2NC(=O)c2cc4ccccc4o2)CS(=O)(=O)C3)c1	-6.86% (inactive)
Cc1ccsc1/C=C1\SC(N2CCOCC2)=NC1=O	111% (active)
CCc1nnc(NC(=O)/C=C/c2ccc(C)o2)s1	26.8% (inactive)
COc1ccc(C2(O)C(=O)Nc3ccccc32)cc1 (stereo unspecified)	-10.8% (inactive)
C1=C(CCNc2ncnc3c2cnn3-c2ccccc2)CCCC1	190% (active)
COc1ccc(NC(=O)N2CCC(Cc3ccccc3)CC2)cc1	35.2% (inactive)
COc1ccc(N2CCN(C(=O)CN3C(=O)COc4ccccc43)CC2)cc1	23.1% (inactive)
COc1ccc2cc(S(=O)(=O)Nc3ccccn3)ccc2c1	-1.18% (inactive)
COc1ccc2[nH]cc(/C=C(/C#N)S(=O)(=O)c3ccccc3)c2c1	-6.23% (inactive)
CCN(CC)S(=O)(=O)c1ccc(N2CCOCC2)c(NC(=O)C2CSC3(C)CCC(=O)N23)c1 (stereo unspecified)	-6.24% (inactive)
CCN(CC)CCN(C(=O)c1cc(Cl)sc1Cl)c1nc2cc3c(cc2s1)OCO3	6.7% (inactive)
COc1cc(Cl)ccc1OCc1cc(C(=O)N2CC[C@@H]3CCCC[C@H]3C2)no1	120% (active)

Compound	inhibition
O=S(=O)(NC1CCCC1)c1ccc(-n2cnnn2)cc1	-3.47% (inactive)
COC(=O)c1nc(NC(=O)c2ccc(C(C)(C)C)cc2)n[nH]1	10.9% (inactive)
FC(F)(F)c1cnc(Oc2ccccc2-c2nnc(-c3ccc(Cl)cc3)o2)c(Cl)c1	5.98% (inactive)
CC[C@H](C)[C@H](NC(=O)[C@H](CCCNC(=N)N)NC(=O)[C@H](CCCNC(=N)N)NC(=O)[C@H](CC(C)C)NC(=O)[C@H](Cc1ccccc1)NC(=O)CNC(=O)CNC(=O)[C@@H](N)Cc1ccc(O)cc1)C(=O)N[C@@H](CCCNC(=N)N)C(=O)N1CCC[C@H]1C(=O)N[C@@H](CCCCN)C(=O)N[C@@H](CC(C)C)C(=O)N[C@@H](CCCCN)C(=O)N[C@@H](Cc1c[nH]c2ccccc12)C(=O)N[C@@H](CC(=O)O)C(=O)N[C@@H](CC(N)=O)C(=O)N[C@@H](CCC(N)=O)C(=O)O	-7.4% (inactive)
O=C(Nc1cccc(-c2nnc(-c3ccccc3)o2)c1)C1CCCO1 (stereo unspecified)	85% (active)
Cc1cccc(NS(=O)(=O)c2ccc([N+](=O)[O-])cc2)n1	12.1% (inactive)
COCCCC1CCN(C(=O)C2CCC(=O)N(C3CCCCCC3)C2)CC1 (stereo unspecified)	-6.64% (inactive)
Cc1cnc(C(=O)Oc2cccc(Cl)c2Cl)cn1	-6.08% (inactive)
Cc1c(C(N)=O)sc2ncn(CCOc3ccccc3)c(=O)c12	59.8% (inactive)
Cn1nnc(NC(=S)NC(=O)c2ccccc2)n1	64.6% (active)
CC1C(=O)C(C)C(c2ccc(O)cc2)NC1c1ccc(O)cc1 (stereo unspecified)	-9.62% (inactive)
CN(C(=O)CSc1nnnn1-c1ccccc1)C1CCCCC1	31.7% (inactive)
Cc1nc2ccccc2c2oc(C(=O)NCC3CCCO3)cc12 (stereo unspecified)	-16% (inactive)
Cc1ccccc1OCC(=O)NCC(=O)OCC(=O)c1ccc2ccccc2c1	12.1% (inactive)
COc1ccc(OCCCCN2CCC(C)CC2)cc1	-6% (inactive)
CCOc1ccc(NC(=O)N(CC(C)C)CC(C)C)cc1	26.1% (inactive)
O=C(Cn1c(=O)n(CC2CS2)c2ccccc21)N1CCCCC1 (stereo unspecified)	-7.24% (inactive)
CC(C)C(=O)Nc1ccc(C(=O)NNC(=O)c2cccs2)cc1	28.6% (inactive)
CCS(=O)(=O)N1CCC(N2CCN(c3ccccc3)CC2)CC1	-4.18% (inactive)
Cc1cccc(NC(=O)/C(=C\c2ccco2)NC(=O)c2ccccc2)c1	-2.02% (inactive)
O=C(CN(C(=O)CCC(=O)Nc1nccs1)c1ccc(F)cc1)NCc1ccc2c(c1)OCO2	-6.5% (inactive)
CC12CN3CCN(CC(C3)/C1=N\NC(=O)c1ccccc1N)C2	60.8% (active)
Cc1cc(Cl)c(S(=O)(=O)Nc2ccc3c(c2)OCCO3)cc1OCC(N)=O	99.8% (active)
COc1ccc(C2NC(=S)NC3=C2CCc2ccccc23)cc1OC (stereo unspecified)	-17% (inactive)
